Records with an inconclusive call do not appear. Calls of active or inactive are those of the source. No rule for the calls is given here.

One assay is described as follows: qHTS Assay for Inhibitors of Influenza NS1 Protein Function: Viral Replication TCID50. As to conditions: Influenza virus replication in cells, at 10 µM, stronger effect = lower value. The source says: Influenza is a world-wide public health problem and emerging forms of the virus have the potential to cause a pandemic of equal or greater magnitude to the outbreaks recorded in 1918, 1957 or 1968. Vaccine development is proceeding and there also exist two classes of anti-influenza compounds. However these therapeutic modalities are neither fully effective nor widely enough available to fulfill global needs. In addition their potential usefulness against newly emergent strains is not known. Efforts are needed to develop novel agents against influenza virus, including broad-spectrum agents. Identification of small molecules that inhibit NS1 function either directly or by interfering with specific cellular pathways may be a key to increasing our defense against the virus.
We have miniaturized and optimized a cell based assay in which NS1 from influenza A is expressed in the budding yeast S. cerevisiae. NS1 is a multi-functional protein that counters the host innate immune response and facilitates viral versus cellular gene expression. Expression of NS1 causes a pronounced slow growth phenotype in yeast due to its intrinsic molecular activities. Small molecules that suppress the slow growth phenotype can be identified by a straightforward growth recovery assay using optical density (OD) as the measurement. The same yeast strain not expressing NS1 was used as positive control in the yeast growth recovery assay.
Hits resulting from the primary screen and other follow-up screens, were tested in two concentrations in this viral replication assay.
NIH Chemical Genomics Center [NCGC]
NIH Molecular Libraries Probe Centers Network [MLPCN]
Assay Submitter (PI): Daniel Engel, University of Virgina
Cell monolayers were infected at an m.o.i. of 0.1 for 48 h in the presence or absence of the compound, which was added at the beginning of infection. Virus titres were determined by TCID50 analysis (Reed, L. J. & Muench, H. (1938). A simple method of estimating fifty per cent endpoints. Am J Epidemiol 27, 493-497)
For the compound `COc1cc(-c2c(C#N)c(N)nc3c2c(C)nn3-c2ccc(C)cc2)ccc1O`, the viral titer (log10 TCID50) was 8.5 (active).

Consider `COc1cc(-c2c(C#N)c(N)nc3c2c(C)nn3-c2ccc(C)cc2)cc(OC)c1OC`, for which the viral titer (log10 TCID50) was 8.66 (active).

For the compound `COc1cc(-c2c(C#N)c(N)nc3c2c(C)nn3-c2ccc(F)cc2)ccc1O`, the viral titer (log10 TCID50) was 6 (active).

As for `COc1cc(-c2c(C(=O)O)cnc3c2c(C)nn3-c2ccc(F)cc2)ccc1O`, the viral titer (log10 TCID50) is 8.5 (active).

In the case of `COc1cc(-c2c3c(C)nn(-c4ccccc4)c3nc3[nH]c(=O)[nH]c(=O)c23)cc(OC)c1O`, the viral titer (log10 TCID50) was 8.33 (active).

Regarding `COc1cc(-c2ccnc3c2c(C)nn3-c2ccc(F)cc2)ccc1O`, the viral titer (log10 TCID50) was 8.68 (active).

Turning to `COc1ccc(-c2c(C#N)c(N)nc3c2c(C)nn3-c2ccc(C)cc2)cc1OC`, the viral titer (log10 TCID50) was 9 (active).

Regarding `COc1cc(-c2c3c(C)nn(-c4ccccc4)c3nc3[nH]c(=O)[nH]c(=O)c23)ccc1O`, the viral titer (log10 TCID50) was 8.66 (active).

As for `COc1ccc(-c2c3c(C)nn(-c4ccccc4)c3nc3[nH]c(=O)[nH]c(=O)c23)cc1O`, the viral titer (log10 TCID50) was 8.66 (active).

Consider `COc1cc(-c2c(C#N)c(N)nc3c2c(C)nn3-c2ccc(Cl)cc2)cc(OC)c1OC`, for which the viral titer (log10 TCID50) is 9 (active).

For the compound `COc1ccc(-c2c(C#N)c(N)nc3c2c(C)nn3-c2ccccc2)cc1OC`, the viral titer (log10 TCID50) was 8.66 (active).

As for `Cc1nn(-c2ccc(F)cc2)c2nc(N)c(C#N)c(-c3ccc(O)c(O)c3)c12`, the viral titer (log10 TCID50) is 7.66 (active).

Consider `COc1ccc(-c2c(C#N)c(=O)[nH]c3c2c(C)nn3-c2ccccc2)cc1OC`, for which the viral titer (log10 TCID50) is 8.66 (active).

Turning to `Cc1nn(-c2ccccc2)c2nc3[nH]c(=O)[nH]c(=O)c3c(-c3ccc4c(c3)OCO4)c12`, the viral titer (log10 TCID50) is 8.33 (active).

Regarding `CCOc1cc(-c2c(C#N)c(=O)[nH]c3c2c(C)nn3-c2ccc(F)cc2)ccc1O`, the viral titer (log10 TCID50) is 8.66 (active).

As to `COc1ccc(-c2c(C#N)c(N)nc3c2c(C)nn3-c2ccc(Cl)cc2)cc1OC`, the viral titer (log10 TCID50) is 9 (active).

In the case of `COc1cc(-c2c(C#N)c(N)nc3c2c(C)nn3-c2ccc(F)cc2)cc(OC)c1OC`, the viral titer (log10 TCID50) was 9 (active).

With `COc1ccc(-c2ccnc3c2c(C)nn3-c2ccc(F)cc2)cc1`, the viral titer (log10 TCID50) was 8.33 (active).

For the compound `COc1cc(-c2ccnc3c2c(C)nn3-c2cccc(F)c2)ccc1O`, the viral titer (log10 TCID50) is 9 (active).

For `COc1ccc(-c2c(C#N)c(N)nc3c2c(C)nn3-c2ccc(F)cc2)cc1OC`, the viral titer (log10 TCID50) is 8.66 (active).

The assay is the same for the next values; noted with them: Influenza virus replication in cells, viral titer, at 5 µM, stronger effect = lower value.
`COc1cc(-c2c(C#N)c(N)nc3c2c(C)nn3-c2ccc(C)cc2)ccc1O` had a viral titer (log10 TCID50) of 8.5.

In turn, `COc1cc(-c2c(C#N)c(N)nc3c2c(C)nn3-c2ccc(C)cc2)cc(OC)c1OC` returned a viral titer (log10 TCID50) of 9.

Take `COc1cc(-c2c(C#N)c(N)nc3c2c(C)nn3-c2ccc(F)cc2)ccc1O`: the viral titer (log10 TCID50) was determined as 7.66.

Turning to `COc1cc(-c2c(C(=O)O)cnc3c2c(C)nn3-c2ccc(F)cc2)ccc1O`, the viral titer (log10 TCID50) worked out at 8.88.

`COc1cc(-c2c3c(C)nn(-c4ccccc4)c3nc3[nH]c(=O)[nH]c(=O)c23)cc(OC)c1O` came in with a viral titer (log10 TCID50) of 8.66.

`COc1cc(-c2ccnc3c2c(C)nn3-c2ccc(F)cc2)ccc1O` registered a viral titer (log10 TCID50) of 8.88.

For `COc1ccc(-c2c(C#N)c(N)nc3c2c(C)nn3-c2ccc(C)cc2)cc1OC`, the viral titer (log10 TCID50) worked out at 9.

`COc1cc(-c2c3c(C)nn(-c4ccccc4)c3nc3[nH]c(=O)[nH]c(=O)c23)ccc1O`: the viral titer (log10 TCID50) was 8.66.

For the compound `COc1ccc(-c2c3c(C)nn(-c4ccccc4)c3nc3[nH]c(=O)[nH]c(=O)c23)cc1O`, the viral titer (log10 TCID50) amounted to 8.66.

The compound `COc1cc(-c2c(C#N)c(N)nc3c2c(C)nn3-c2ccc(Cl)cc2)cc(OC)c1OC` yielded a viral titer (log10 TCID50) of 9.

The compound `COc1ccc(-c2c(C#N)c(N)nc3c2c(C)nn3-c2ccccc2)cc1OC` came in with a viral titer (log10 TCID50) of 9.

The compound `Cc1nn(-c2ccc(F)cc2)c2nc(N)c(C#N)c(-c3ccc(O)c(O)c3)c12` came in with a viral titer (log10 TCID50) of 8.5.

Compound `COc1ccc(-c2c(C#N)c(=O)[nH]c3c2c(C)nn3-c2ccccc2)cc1OC` returned a viral titer (log10 TCID50) of 9.

Compound `Cc1nn(-c2ccccc2)c2nc3[nH]c(=O)[nH]c(=O)c3c(-c3ccc4c(c3)OCO4)c12` displayed a viral titer (log10 TCID50) of 8.66.

Compound `CCOc1cc(-c2c(C#N)c(=O)[nH]c3c2c(C)nn3-c2ccc(F)cc2)ccc1O` had a viral titer (log10 TCID50) of 9.

On to `COc1ccc(-c2c(C#N)c(N)nc3c2c(C)nn3-c2ccc(Cl)cc2)cc1OC`, for which the viral titer (log10 TCID50) was 9.

`COc1cc(-c2c(C#N)c(N)nc3c2c(C)nn3-c2ccc(F)cc2)cc(OC)c1OC` gave a viral titer (log10 TCID50) of 9.

The compound `COc1ccc(-c2ccnc3c2c(C)nn3-c2ccc(F)cc2)cc1` came in with a viral titer (log10 TCID50) of 9.

In the case of `COc1cc(-c2ccnc3c2c(C)nn3-c2cccc(F)c2)ccc1O`, the viral titer (log10 TCID50) was determined as 9.

With `COc1ccc(-c2c(C#N)c(N)nc3c2c(C)nn3-c2ccc(F)cc2)cc1OC`, the viral titer (log10 TCID50) turned out to be 8.66.

The values above are taken from PubChem BioAssay AID602454 (National Center for Advancing Translational Sciences (NCATS), 2012).
